Measured values taken from PubChem BioAssay (NCATS).
Records with an inconclusive call do not appear. Activity calls are given as the source filed them. Calls follow the shape of the dose curve; as a rule, active = well fitted cell-killing curve with a large enough effect; inconclusive = small, poorly fitted or top-dose-only effect; inactive = flat fitted curve, though single readings scatter.

Assay: Cell Viability - LYMP2-016 (AID 984); also: nearly all actives have a fitted effect of over 55% in size
Conditions: LYMP2-016 lymphoblastoid cell viability, qHTS; series mostly up to 92.2 µM
Excerpt: NIH Chemical Genomics Center [NCGC]
NIH Molecular Libraries Screening Centers Network [MLSCN]
National Institutes of Environmental Health Sciences [NIEHS]
National Toxicology Program [NTP]
We have developed a 1536-well cell-based assay for quantitative high throughput screening (qHTS) against a number of cell lines to determine in vitro cytotoxicity of small molecules. This particular assay uses a human lymphoblastoid cell line (LYMP2-016) purchased from Coriell Institute for Medical Research.
NCGC Assay Protocol Summary:
The CellTiter-Glo luminescent cell viability assay (Promega) is a homogeneous method to measure the number of viable cells in culture. The end point readout of this assay is based on quantitation of intracellular ATP, an indicator of metabolic activity, using the luciferase reaction. Luciferase catalyzes the oxidation of beetle Luciferin to oxyluciferin and light in the presence of ATP. The luminescent signal is proportional to amount of ATP present.
Using the CellTiter-Glo luminescent cell viability assay, the amount of cellular ATP was measured in the lymphoblastoid cell line with complete culture medium following compound treatment for 24 hours. The assay was performed in opaque white Kalypsys 1536-well plates. In the screen, tetraoctylammonium bromide was used as positive control. Library compounds were measured for their ability to cause acute toxicity in the cell line, as reflected by a decrease in intracellular ATP levels, in a concentration-dependent manner. […] AC50 values were determined from concentration-response data modeled with the standard Hill equation.
qHTS protocol for CellTiter Glo lymphoblastoid cellular assay
[Step] [Parameter] [Value] [Description]
1. Reagent; 5 uL; 2500 lymphoblastoid cells/well
2. Time; 5 hr; 37 C incubation
4. Controls; 23 nL; Tetraoctylammonium bromide 6.4pM to 92 uM
5. Time; 24 hr; 37 C incubation
6. Reagent; 5 uL; CellTiter Glo reagent
7. Time; 30 min; Room Temperature
8. Detection; Luminescence; Viewlux plate reader
Keywords: cell viability, cytotoxicity, lymphoblastoid cell line, luminescence, NTPHTS, NTPHTS_NCGC, NIEHS, DSSTox, MLSMR, MLSCN, NIH Roadmap, qHTS, NCGC

Question: Which outcome does the source give for `C[C@]12CCC(=O)C=C1CC[C@@H]1[C@@H]2CC[C@@]2(C)[C@H]1CC[C@]2(C)O` here?
Answer: inactive

Question: Which outcome does the source give for `COC(=O)C(c1ccccc1)C1CCCCN1` (configuration not stated) here?
Answer: inactive

Question: For `Oc1ccc(Cl)cc1`, which outcome is on record?
Answer: inactive

Question: For `CCC(C)(C)c1ccc(O)cc1`, which outcome is on record?
Answer: inactive

Question: Which outcome does the source give for `NCCc1ccc(O)cc1` here?
Answer: inactive

Question: With `Nc1ccccc1` as the compound, how does the outcome read?
Answer: inactive

Question: For `CCCC(C)(COC(N)=O)COC(N)=O`, which outcome is on record?
Answer: inactive

Question: For `CCOC(=O)CC(SP(=S)(OC)OC)C(=O)OCC` (configuration not stated), which outcome is on record?
Answer: inactive

Question: With `Nc1ccccc1C(=O)O` as the compound, how does the outcome read?
Answer: inactive

Question: For `C[C@]1(O)CC[C@H]2[C@@H]3CCC4=CC(=O)CC[C@]4(C)[C@@]3(F)[C@@H](O)C[C@@]21C`, which outcome is on record?
Answer: inactive

Question: With `O=P1(N(CCCl)CCCl)NCCCO1` (configuration not stated) as the compound, how does the outcome read?
Answer: inactive

Question: With `C[C@]12CCC(=O)C=C1CC[C@@H]1[C@@H]2CC[C@]2(C)C(=O)CC[C@@H]12` as the compound, how does the outcome read?
Answer: inactive

Question: With `COc1cc(OC)c(OC)cc1C=O` as the compound, how does the outcome read?
Answer: inactive

Question: With `CC(C)NC(C)C` as the compound, how does the outcome read?
Answer: inactive

Question: With `COP(=S)(OC)Oc1ccc(SC)c(C)c1` as the compound, how does the outcome read?
Answer: inactive

Question: For `CC(C)c1cccc(C(C)C)c1O`, which outcome is on record?
Answer: inactive

Question: For `Clc1ccc(C(c2ccc(Cl)cc2)C(Cl)(Cl)Cl)cc1`, which outcome is on record?
Answer: inactive
